AC50 data for two molecules are collected here from PubChem BioAssay AID2284216 (EPA ToxCast).

The source made the active and inactive calls. Rule for the calls: active = hit-call score of the fitted dose curve at least 0.9, where 1 is the maximum; inactive = score below 0.9.

Sequence of rat Peripheral Benzodiazepine Receptor (PBR), Tspo (gene 24230) (P16257 whole entry, looked up): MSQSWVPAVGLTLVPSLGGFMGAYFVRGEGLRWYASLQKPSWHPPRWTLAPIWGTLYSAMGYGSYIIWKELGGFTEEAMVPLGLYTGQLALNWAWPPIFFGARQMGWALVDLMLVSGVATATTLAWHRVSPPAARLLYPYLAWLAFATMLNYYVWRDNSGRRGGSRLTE

The assay has as its target rat Peripheral Benzodiazepine Receptor (PBR), Tspo (gene 24230) (UniProt P16257). The assay can be described thus: ERF_TW_TR_rTSPO: Eurofins (ERF) Radioligand Binding Assay for rat Peripheral Benzodiazepine Receptor (PBR) Antagonism. The protocol: ERF_TW_TR_rTSPO is a biochemical, single-readout assay that uses extracted gene-proteins in a cell-free assay. Measurements were taken 0.25 hour after chemical dosing in a 96-well plate. See PBR Rat Binding (Antagonist Radioligand) Assay, Panlabs.ERF_TW_TR_rTSPO is an assay component calculated from the ERF_TW_TR_rTSPO assay. It is designed to measure radioligand binding using a type of binding reporter as detected by scintillation counting with radiometry technology.Data from the assay component ERF_TW_TR_rTSPO was analyzed at the assay endpoint, ERF_TW_TR_rTSPO, in the positive analysis fitting direction relative to DMSO as the negative control and baseline of activity. Using a type of binding reporter, loss-of-signal activity can be used to understand changes in transporter binding as they relate to gene TSPO. To generalize the intended target to other relatable targets, this assay endpoint is annotated to the transporter intended target family, where the subfamily is cholesterol transporter.
Cells are incubated for 15 minutes at room temprature with [3H]PK 11195 (0.2 nM) as lingand.Test Sample Requirements: Minimum for 1) Screen: 60 ul of 10 mM stock -OR- 1 mg (pre-weighed) for 10uM final testing. . 2) Dose Response: 90 ul of 10 mM stock -OR- 1 mg (pre-weighed) for a top concentration at 10uM. .
As for `COc1cc(CCC(=O)CC(=O)CCc2ccc(O)c(OC)c2)ccc1O`, the AC50 is 2.55 µM (active).

On to `O=C(/C=C/c1ccc(O)cc1)CC(=O)/C=C/c1ccc(O)cc1`, for which the AC50 was 0.161 µM (active).

For orientation: AC50 means the concentration at which the activity in the assay is half-maximal.
